Potency data for 40 compounds are collected here from PubChem BioAssay (Tox21).

“And” between values parts separate entries of the source, which are not always exact repeats. Equal entries are not always repeated. Results filed as inconclusive are left out. Entries that show only a call come without a potency. The source holds several records for some structures; these can differ, active in one and inactive in another. The source made the active and inactive calls. Calls come from the whole dose curve; as a rule, active = well fitted cell-killing curve with a large enough effect in the repeat runs; inconclusive = weak or mixed curves, or effect the other way; inactive = no such curve, though single readings can be large or run the other way. Positions of bridges follow the written chain, without caps; N, C: chain ends. Non-standard residues stand in square brackets, D forms with d. Residues, ends and D or L forms follow the SMILES beside them. *: point of attachment. Dab(CH2SO3H) = N[C@@H](CCNCS(=O)(=O)O)C(=O)O; X3 = CC[C@@H](C)CCCCC(=O)*; Dab = NCC[C@H](N)C(=O)O
Potency is the fitted concentration of half-maximal effect.

The nature of this experiment: qHTS assay for identifying genotoxic compounds that show differential cytotoxicity against isogenic chicken DT40 cell lines with known DNA damage response pathways - Rev3 mutant cell line (AID 743014). Note: nearly all actives have a fitted effect of over 55% in size. As to conditions: chicken DT40 Rev3-/- viability, CellTiter-Glo, 40 h; series mostly up to 68.4 µM. The source says:
National Center for Advancing Translational Sciences [NCATS]
NIH Chemical Genomics Center [NCGC]
U.S. Environmental Protection Agency [EPA]
National Institutes of Environmental Health Sciences [NIEHS]
National Toxicology Program [NTP]
U.S. Food and Drug Administration [FDA]
DNA repair pathways play a critical role in cellular homeostasis by repairing DNA damage induced by endogenous processes and xenobiotics. Isogenic chicken DT40 cell lines deficient in different DNA repair pathways can be used to identify genotoxic compounds and aid in characterizing the nature of the DNA damage induced. Two DNA repair-deficient cell lines with disrupted genes, Rad54/Ku70 or Rev3, were used to screen the Tox21 10K compound library. Possible genotoxicity was based on the presence of a significant increase in cytotoxicity in one or more of the DNA repair-deficient cell lines compared to that observed in the parental DNA repair-proficient cell line. CellTiter Glo viability assay (Promega, Madison, WI) was used to measure cell viability in these cells after compound treatment. This assay includes the data from the Rev3 mutant cell line.
Tox21 Assay Protocol Summary:
300 DT40 mutant cells in 5 uL/well were dispensed into white, solid-bottom 1536-well plates using a Multidrop Combi (ThermoFisher Scientific, Waltham, MA) dispenser. After the assay plates were incubated at 37 C/5% CO2 for approximately 0.5 hour, 23 nL of compounds dissolved in DMSO, positive controls or DMSO only was transferred into the assay plate by a pintool work station (Kalypsys, San Diego, CA). The assay plates were incubated at 37 C/5% CO2 for 40 hours. After 5 uL per well of CellTiter-Glo reagent was added into each well of the assay plates, the plates were incubated for 30 min at room temperature and the luminescence intensity of the plates was measured using a ViewLux (PerkinElmer, Shelton, CT) plate reader.
A general note: qHTS replaces the single test concentration by a dilution series.
Turning to `COC(=O)[C@H]1[C@H]2C[C@H]3c4[nH]c5ccccc5c4CCN3C[C@H]2CC[C@@H]1O`, the Potency entry was “inactive”.

`CC(=O)OCC(=O)[C@@]1(O)CC[C@H]2[C@@H]3C[C@H](C)C4=CC(=O)C=C[C@]4(C)[C@H]3[C@@H](O)C[C@@]21C`: the Potency result was “inactive”. Turning to `c1ccc2cc3c4ccccc4c4ccccc4c3cc2c1`, the Potency result is “inactive”. For the compound `Cc1cc(-c2ccc(N=Nc3ccc4c(S(=O)(=O)O)cc(S(=O)(=O)O)c(N)c4c3O)c(C)c2)ccc1N=Nc1ccc2c(S(=O)(=O)O)cc(S(=O)(=O)O)c(N)c2c1O`, the Potency is 23.7 µM (active).

Regarding `CCN(CC)CC#CCOC(=O)C(O)(c1ccccc1)C1CCCCC1` (stereo not given), the Potency is 13.3 µM (active).

On to `CCC1OC(=O)C[C@@H](O)[C@H](C)[C@@H](O[C@@H]2O[C@H](C)C[C@H](N(C)C)[C@H]2O)[C@@H](CC=O)C[C@@H](C)C(=O)/C=C/[C@]2(C)OC2C1C` (stereo not given in full), for which the Potency was 21.1 µM (active) and 8.41 µM (active). Consider `CC(=O)[C@]1(O)Cc2c(O)c3c(c(O)c2[C@@H](O[C@H]2C[C@H](N)[C@H](O)[C@H](C)O2)C1)C(=O)c1ccccc1C3=O`, for which the Potency is 0.0211 µM (active). The same measure for `CC[C@@H](C(=O)[C@@H](C)[C@@H](O)[C@H](C)CCc1ccc(C)c(O)c1C(=O)O)[C@H]1O[C@](CC)([C@H]2CC[C@](O)(CC)[C@H](C)O2)C[C@@H]1C`: 4.73 µM (active). With `CC1CCCC(C)N1NC(=O)c1ccc(Cl)c(S(N)(=O)=O)c1` (stereo not given), the Potency entry was “inactive”. For `CCc1ncnc2cc(OC)c(OC)cc12`, the Potency entry is “inactive”. In the case of `CCCCCCCCCCCCCCCCC(C(=O)O)C(O)(CC(=O)O)C(=O)O` (stereo not given), the Potency entry is “inactive”. In the case of `O=C(O)/C=C/C(O)c1ccc(Cl)cc1` (stereo not given), the Potency result was “inactive”. With `CNCC(=O)N[C@@H](CCCN=C(N)N)C(=O)N[C@H](C(=O)N[C@@H](Cc1ccc(O)cc1)C(=O)N[C@H](C(=O)N[C@@H](Cc1cnc[nH]1)C(=O)N1CCC[C@H]1C(=O)N[C@@H](C)C(=O)O)C(C)C)C(C)C`, the Potency result was “inactive”. Regarding `CCN(CC)CCn1c(=O)c(Cc2ccc(OC)cc2)nc2ccccc21`, the Potency is 29.8 µM (active).

As to `COc1cc2c(cc1O)CCN[C@]21CS[C@@H]2c3c(OC(C)=O)c(C)c4c(c3[C@H](COC1=O)N1[C@@H]2[C@H]2c3c(cc(C)c(OC)c3O)C[C@@H]([C@@H]1O)N2C)OCO4`, the Potency is 0.0486 µM (active). Turning to `CCN(CC)C(=O)c1cccnc1`, the Potency entry was “inactive”. Consider `O=[N+]([O-])c1ccc(O)c2ncccc12`, for which the Potency is 2.66 µM (active). In the case of `N[C@H](C(=O)O)[C@@H]1CC(Cl)=NO1`, the Potency was 2.66 µM (active).

As for `NS(=O)(=O)c1cc(Cl)c(Cl)c(S(N)(=O)=O)c1`, the Potency result was “inactive”. As to `FC(F)(F)C(F)(F)C(F)(F)C(F)(F)C(F)(F)F`, the Potency result is “inactive”.

As for `NCc1cccc(C2CCN(C(=O)c3ccc(C#Cc4ccccc4F)o3)CC2)c1`, the Potency was 30.6 µM (active). In the case of `CCCn1c(=O)[nH]c(=O)c2[nH]cnc21`, the Potency result is “inactive”. On to `CCCCCCCC/C=C\CCCCCCCC(=O)N(CCO)CCO`, for which the Potency is 17.2 µM (active). As for `C[C@H]1O[C@@H](O[C@H]2CC[C@@]3(C)[C@H](CC[C@@H]4[C@@H]3C[C@@H](O)[C@]3(C)[C@@H](C5=CC(=O)OC5)CC[C@]43O)C2)C[C@H](O)[C@@H]1O[C@H]1C[C@H](O)[C@H](O[C@H]2C[C@H](O)[C@H](O[C@@H]3O[C@H](CO)[C@@H](O)[C@H](O)[C@H]3O)[C@@H](C)O2)[C@@H](C)O1`, the Potency was 1.33 µM (active). Take `Cc1cccc(C)c1NC(=O)C1CCCCN1C` (stereo not given): the Potency result is “inactive”. Regarding `CCOC(=O)Cc1ccc(-c2ccccc2)cc1`, the Potency result was “inactive”.

Regarding `COC1[C@@H](O[C@@H]2O[C@H](C)[C@@H](O[C@H]3C[C@@](C)(O)[C@H](OC(=O)CC(C)C)[C@H](C)O3)[C@H](N(C)C)[C@H]2O)[C@@H](CC=O)C[C@@H](C)[C@@H](O)/C=C/C=C/C[C@@H](C)OC(=O)C[C@H]1OC(C)=O` (stereo not given in full), the Potency entry was “inactive”.

On to `COc1cccc(-c2ccc(/C=C\CN3CCCCCC3)cc2Cl)c1`, for which the Potency was 0.483 µM (active). The same measure for `N[C@@H](Cc1ccc(O)c(O)c1)C(=O)O`: “inactive”; for `NC(N)=NCC1COC2(CCCCC2)O1` (stereo not given): “inactive”; for `CN(C[C@@H](CC[N+]12CCC(C3CCCCC3)(CC1)CC2)c1ccc(Cl)c(Cl)c1)C(=O)c1cc(C(F)(F)F)cc(C(F)(F)F)c1`: 9.69 µM (active). The same measure for `CC[C@H]1OC(=O)C[C@@H](O)[C@H](C)[C@@H](O[C@@H]2O[C@H](C)[C@@H](O[C@H]3C[C@@](C)(O)[C@@H](O)[C@H](C)O3)[C@H](N(C)C)[C@H]2O)[C@@H](CC=O)C[C@@H](C)C(=O)/C=C/C(C)=C/[C@@H]1CO[C@@H]1O[C@H](C)[C@@H](O)[C@@H](OC)[C@H]1OC`: “inactive”.

For `CC[C@H]1OC(=O)[C@H](C)C(=O)[C@H](C)[C@@H](O[C@@H]2O[C@H](C)C[C@H](N(C)C)[C@H]2O)[C@](C)(OC)C[C@@H](C)C(=O)[C@H](C)[C@H]2N(CCCCn3cnc(-c4cccnc4)c3)C(=O)O[C@]12C`, the Potency was 5.96 µM (active) and inactive. As to `O=C(O)COc1ccc(C(=O)c2cccs2)c(Cl)c1Cl`, the Potency entry was “inactive”.

`CNCCC=C1c2ccccc2CCc2ccccc21`: the Potency is 11.9 µM (active).

As to `COc1ccc([C@@H]2CC(=O)c3c(O)cc(O[C@@H]4O[C@H](CO[C@@H]5O[C@@H](C)[C@H](O)[C@@H](O)[C@H]5O)[C@@H](O)[C@H](O)[C@H]4O)cc3O2)cc1O`, the Potency entry was “inactive”. On to `NCCO/C=C/[C@H](N)C(=O)O`, for which the Potency entry is “inactive”. With `COc1cc([C@@H]2c3cc4c(cc3[C@@H](O[C@@H]3O[C@@H]5CO[C@@H](C)O[C@H]5[C@H](O)[C@H]3O)[C@H]3COC(=O)[C@H]23)OCO4)cc(OC)c1O`, the Potency is 473 nM (active) and 107 nM (active).

As to `CC[C@@H](C)CCCCC(=O)N[C@@H](CCNCS(=O)(=O)O)C(=O)N[C@H](C(=O)N[C@@H](CCNCS(=O)(=O)O)C(=O)N[C@H]1CCNC(=O)[C@H]([C@@H](C)O)NC(=O)[C@H](CCNCS(=O)(=O)O)NC(=O)[C@H](CCNCS(=O)(=O)O)NC(=O)[C@H](CC(C)C)NC(=O)[C@@H](CC(C)C)NC(=O)[C@H](CCNCS(=O)(=O)O)NC1=O)[C@@H](C)O` (X3-[Dab(CH2SO3H)]T[Dab(CH2SO3H)][Dab][Dab(CH2SO3H)][dL]L[Dab(CH2SO3H)][Dab(CH2SO3H)]T; lactam 4-C), the Potency was 23.7 µM (active). As for `CC(C)OC(=O)Nc1ccc2nc(-c3cscn3)[nH]c2c1`, the Potency is 1.88 µM (active).
